Compounds without any hit were thinned out: in the full panel of roughly 79,000, 15% have a hit. Values without a mark were called inactive. Calls of active or inactive are those of the source. No stated cut-off is given here; in the data, active means growth inhibition above about 70%; inactive means the rest.
Key:
[1] = NCI Yeast Anticancer Drug Screen. Data for the rad50 strain (AID 155);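 further: 0% = growth of vehicle-only cultures of the same strain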; conditions: S. cerevisiae rad50 strain growth inhibition, hits give high values
How it was run: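 Yeast carrying a defined DNA repair defect were exposed to test compounds, and growth was compared with vehicle-treated controls to give percent inhibition.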

[2] = NCI Yeast Anticancer Drug Screen. Data for the mec2-1 strain (AID 157); conditions: S. cerevisiae mec2-1 strain, hits give high values
How it was run: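 Mutant yeast (mec2-1) grown with compound; growth inhibition relative to vehicle control reported.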

[3] = NCI Yeast Anticancer Drug Screen. Data for the sgs1 mgt1 strain (AID 161);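 further: 0% = growth of cultures given vehicle only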; conditions: S. cerevisiae sgs1 mgt1 strain, hits give high values
How it was run: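 Growth of a repair-deficient yeast mutant was monitored after compound treatment and expressed as inhibition relative to vehicle-treated cultures.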

[4] = NCI Yeast Anticancer Drug Screen. Data for the cln2 rad14 strain (AID 165);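 further: 0% = growth equal to vehicle treated cultures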; conditions: S. cerevisiae cln2 rad14 strain, hits give high values
How it was run: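 Readout is yeast growth inhibition versus vehicle-treated controls, using a strain with cln2 and rad14 alterations exposed to compound.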

[5] = NCI Yeast Anticancer Drug Screen. Data for the bub3 strain (AID 167); conditions: S. cerevisiae bub3 mutant strain, hits give high values
How it was run: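 Compounds were applied to a genetically altered yeast strain carrying a cell-cycle control defect. Growth inhibition was scored against vehicle-treated controls.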

[6] = NCI Yeast Anticancer Drug Screen. Data for the mlh1 rad18 strain (AID 175); conditions: S. cerevisiae mlh1 rad18 strain growth inhibition, hits give high values
How it was run: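 Genetically defined yeast (DNA repair-deficient) exposed to compounds; growth inhibition determined relative to vehicle.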

[7] = at 5.0 µM (retest, dose inferred, filed as 0.5)
[8] = at 50.0 µM (retest, dose inferred, filed as 5.0)

Row | SMILES | growth inhibition [1, 7] | growth inhibition [1, 8] | growth inhibition ([1]; at 50.0 µM) | growth inhibition [2, 7] | growth inhibition [2, 8] | growth inhibition ([2]; at 50.0 µM) | growth inhibition [3, 7] | growth inhibition [3, 8] | growth inhibition ([3]; at 50.0 µM) | growth inhibition [4, 7] | growth inhibition [4, 8] | growth inhibition ([4]; at 50.0 µM) | growth inhibition [5, 7] | growth inhibition [5, 8] | growth inhibition ([5]; at 50.0 µM) | growth inhibition [6, 7] | growth inhibition [6, 8] | growth inhibition ([6]; at 50.0 µM)
1 | Cc1nc(-c2ccccc2)nc2c1nc(C(C)C)n2Nc1ccccc1 | -2% | 20% | 94.1% (active) | -3% | 41% | 57.6% | 0% | 25% | 73.8% (active) | -9% | 33% | 64.8% | 3% | 35% | 80.8% (active) | -4% | 37% | 78.5% (active)
2 | O=C(N/C(=C\c1ccc(Br)cc1)c1nc2ccccc2[nH]1)c1ccccc1 | 3% | 59% | 73.4% (active) | -17% | 27% | 95.8% (active) | -2% | 60% | 68% | -6% | 41% | 66.9% | 6% | 78% (active) | 88.4% (active) | 2% | 21% | 96.5% (active)
3 | C[N+](C)(CCO)Cc1ccccc1 | -4% | 10% | -19.4% | 1% | 0% | 1.6% | -5% | -37% | 11.2% | -1% | 2% | -30.6% | 8% | 39% | 74.2% (active) | -4% | 6% | 34%
4 | Cc1cc(O)c(NCCN(C)C)c2c(=O)c3ccccc3sc12 | 18% | 97% (active) | 98.5% (active) | 7% | 97% (active) | 99.1% (active) | 8% | 98% (active) | 98.8% (active) | 12% | 97% (active) | 97.8% (active) | 6% | 94% (active) | 98% (active) | 5% | 97% (active) | 98.7% (active)
5 | COC1(OC)C(C#N)(C#N)C2(C(=O)Nc3ccccc32)C1(OC)OC (configuration not stated) | 11% | -4% | 15.4% | -12% | -16% | 12.2% | -2% | -25% | 97% (active) | -4% | -7% | 28% | -14% | 38% | -7.6% | 10% | -22% | 90% (active)
6 | O=c1[nH]c2ccccc2c2cccc(F)c12 | 12% | 89% (active) | 94.2% (active) | 10% | 76% (active) | 71.3% (active) | 13% | 88% (active) | 94.8% (active) | 4% | 68% | 69.5% | -8% | 78% (active) | 91.8% (active) | 7% | 81% (active) | 86.7% (active)
7 | CC(C)=CN(C)C (tested in a mixture with another compound) | -120% | 87% (active) | 93.5% (active) | -36% | 91% (active) | 96.7% (active) | -42% | 89% (active) | 91.7% (active) | -55% | 97% (active) | 98.4% (active) | -68% | 83% (active) | 91.2% (active) | -113% | 95% (active) | 95.8% (active)
8 | O=C(Oc1cccc2cccnc12)c1cccnc1 | 93% (active) | 98% (active) | 93.5% (active) | 58% | 99% (active) | 99.2% (active) | 89% (active) | 99% (active) | 98% (active) | 43% | 94% (active) | 92.2% (active) | 97% (active) | 98% (active) | 97.8% (active) | 82% (active) | 98% (active) | 97.5% (active)
9 | C/C=C1/C=CC2c3[nH]c4ccccc4c3CCN2C1 (configuration not stated) | -152% | -150% | 5.35% | -51% | -57% | -0.8% | -62% | -67% | 2.95% | -62% | -72% | 38% | -73% | -81% | -13.4% | -137% | -107% | 13%
10 | C=CC[P+](CC[P+](CC=C)(c1ccccc1)c1ccccc1)(c1ccccc1)c1ccccc1 | -2% | -3% | 2.6% | -1% | -4% | -0.25% | -2% | 1% | 16.6% | -5% | -10% | -31.6% | -3% | -3% | 6.8% | 1% | -1% | 52.2%
11 | CSc1c(C)n([O-])c2cc(Cl)c(Cl)cc2[n+]1=O | 20% | 94% (active) | 79.8% (active) | 14% | 93% (active) | 86% (active) | 24% | 99% (active) | 85.4% (active) | 17% | 87% (active) | 64.4% | 24% | 96% (active) | 79.2% (active) | 23% | 97% (active) | 92.3% (active)
12 | CCNC(=S)N/N=C(/C)c1cccc(/C(C)=N\NC(=S)NCC)n1 | 1% | 12% | 57.5% | 10% | 10% | 38.4% | 13% | 24% | 63.7% | 8% | 6% | 19.1% | 18% | 38% | 54.2% | 12% | 22% | 37.7%
13 | CSc1nc(=Nc2ccccc2)sn1-c1ccccc1 | 10% | 98% (active) | 98.8% (active) | 26% | 98% (active) | 99.5% (active) | 27% | 98% (active) | 99.2% (active) | 27% | 97% (active) | 99.4% (active) | 41% | 98% (active) | 99.3% (active) | 15% | 98% (active) | 99% (active)
14 | O=S(=O)(Nc1cccc(C2=NCCN2)c1)c1ccc2c(S(=O)(=O)Nc3cccc(C4=NCCN4)c3)cccc2c1 | -3% | 9% | 82.5% (active) | 6% | 2% | 9.45% | -5% | 2% | 88.3% (active) | -1% | 6% | 13.6% | -7% | -12% | 4.8% | -2% | 3% | 78.2% (active)
15 | O=C1/C(=C/c2ccc([N+](=O)[O-])cc2)CNC/C1=C\c1ccc([N+](=O)[O-])cc1 | 74% (active) | 99% (active) | 77% (active) | 87% (active) | 99% (active) | 87.5% (active) | 93% (active) | 99% (active) | 85.5% (active) | 73% (active) | 97% (active) | 74% (active) | 90% (active) | 99% (active) | 83.8% (active) | 96% (active) | 99% (active) | 75.7% (active)
16 | Oc1ccc2cc(Br)ccc2c1 | 8% | 98% (active) | 54.1% | 0% | 99% (active) | 99% (active) | 2% | 97% (active) | 45.1% | -2% | 98% (active) | 56.4% | 4% | 99% (active) | 99% (active) | 3% | 99% (active) | 98.8% (active)
17 | FC(F)(F)c1ccc(Cl)c(NC(=S)SC2CCCCC2)c1 | 5% | 95% (active) | 98.5% (active) | 0% | 97% (active) | 99.2% (active) | 7% | 99% (active) | 99.3% (active) | -30% | 88% (active) | 98.5% (active) | 0% | 98% (active) | 98.8% (active) | 7% | 97% (active) | 98.4% (active)
18 | Oc1cc(F)ccc1-c1ccc(F)cc1 | -5% | 98% (active) | 72.5% (active) | 20% | 99% (active) | 85% (active) | 13% | 97% (active) | 47.4% | -9% | 98% (active) | 60.3% | -12% | 99% (active) | 75.7% (active) | -6% | 98% (active) | 84.7% (active)
19 | Cc1ccccc1C[n+]1ccccc1Br | 11% | 87% (active) | 94.3% (active) | 9% | 79% (active) | 60.6% | 12% | 78% (active) | 64.6% | -4% | 74% (active) | 32% | -12% | 77% (active) | 59.6% | 15% | 90% (active) | 54.4%

Reference: PubChem BioAssay (NCI)
